Reference: PubChem BioAssay (NCI)
This is part of a sample that, as a whole, favours compounds with a hit. Of some 83,000 tested, about 20% had one in any assay.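 Single-concentration screen, 48 h exposure, 96-well plates. Endpoint: percent growth. Below 10 = active.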 A number with no mark means an inactive call. The source made the active and inactive calls.

Tests used:
Assay in all cases: NCI-60 one-dose screen, 48 h (100 = growth as untreated, 0 = no growth, -100 = all killed)
Details in all cases: 10 µM unless noted
SR leukemia = test system: SR leukemia
RPMI-8226 leukemia = test system: RPMI-8226 leukemia
OVCAR-8 ovarian = test system: OVCAR-8 ovarian
OVCAR-5 ovarian = test system: OVCAR-5 ovarian
OVCAR-4 ovarian = test system: OVCAR-4 ovarian
SK-OV-3 ovarian = test system: SK-OV-3 ovarian
IGROV1 ovarian = test system: IGROV1 ovarian
OVCAR-3 ovarian = test system: OVCAR-3 ovarian
NCI/ADR-RES ovarian = test system: NCI/ADR-RES ovarian
T-47D breast = test system: T-47D breast
BT-549 breast = test system: BT-549 breast
MDA-MB-435 melanoma = test system: MDA-MB-435 melanoma
SW-620 colon = test system: SW-620 colon
MCF7 breast = test system: MCF7 breast
HCT-116 colon = test system: HCT-116 colon
HCC-2998 colon = test system: HCC-2998 colon
KM12 colon = test system: KM12 colon

Structure (SMILES)	growth (SR leukemia)	growth (RPMI-8226 leukemia)	growth (OVCAR-8 ovarian)	growth (OVCAR-5 ovarian)	growth (OVCAR-4 ovarian)	growth (SK-OV-3 ovarian)	growth (IGROV1 ovarian)	growth (OVCAR-3 ovarian)	growth (NCI/ADR-RES ovarian)	growth (T-47D breast)	growth (BT-549 breast)	growth (MDA-MB-435 melanoma)	growth (SW-620 colon)	growth (MCF7 breast)	growth (HCT-116 colon)	growth (HCC-2998 colon)	growth (KM12 colon)
NC(N)=N/N=C/c1cccc(Br)c1	104%	95.3%	110%	104%	91.6%	91.4%	86.4%	99.8%	103%	86.8%	87%	105%	102%	90.5%	92.5%	101%	107%
CC#Cc1nc(Nc2cc(C)[nH]n2)c2ccccc2n1	-5.19% [100 µM] (active)	-21.3% [100 µM] (active)	13.8% [100 µM]	29.4% [100 µM]	20% [100 µM]	29.4% [100 µM]	-46.7% [100 µM] (active)	-59% [100 µM] (active)	20.3% [100 µM]	2.69% [100 µM] (active)	-61.9% [100 µM] (active)	-44.4% [100 µM] (active)	-1.25% [100 µM] (active)	6.03% [100 µM] (active)	-15.7% [100 µM] (active)	-86.3% [100 µM] (active)	-74.6% [100 µM] (active)
CCOC1=C(Cl)C(=O)C(OCC)=C(Cl)C1=O	87.7%	105%	104%	110%	105%	93.5%	99.1%	105%	100%	93.5%	114%	100%	110%	99.5%	113%	91.2%	98.3%
CC(=O)CC(=O)OC/C=C(/C)CCC=C(C)C	92.2%	112%	103%	100%	113%	111%	116%	110%	102%	123%	102%	114%	105%	99.6%	98.9%	97.2%	105%
CCCCN(CCC)CCCCCCCCCCN1CCCc2ccccc21	10.5%	-2.32% (active)	102%	108%	79.4%	81.4%	48.5%	53.7%	90.1%	102%	89.6%	85.2%	43.9%	76.2%	58.3%	98.3%	45.2%
O=C(/C=C/c1ccc(Br)cc1)c1ccccc1	4.53% (active)	1.56% (active)	91.9%	113%	96.3%	111%	87.3%	93.3%	99.5%	74.8%	95.8%	87.6%	65.6%	8.28% (active)	61.6%	99.4%	39.6%
CC1(C)NC(=S)NC1=O	93.1%	101%	106%	108%	103%	98.6%	116%	112%	104%	91.6%	103%	110%	96.9%	99.2%	102%	112%	108%
O=C1C(Br)=CC2C1C1C3CCC3C2(Br)C12OCCO2 (stereo not given)	4.59% (active)	7.82% (active)	28.5%	33.5%	59.2%	32.1%	36.7%	12.5%	51.3%	3.72% (active)	45.6%	23.7%	17.3%	2.12% (active)	16.1%	74.8%	44.9%
CC(=N\N=C(N)N)/C(=N/N=C(N)N)c1ccccc1	89.3%	91.7%	83.1%	96.1%	79.2%	102%	91.4%	97.9%	90.2%	60.8%	88%	103%	86.3%	18.9%	80.4%	73.8%	70.4%
O=C(O)c1occ(Cl)c1Cl	92.7%	100%	107%	96.5%	115%	109%	120%	118%	111%	103%	130%	98.5%	104%	111%	116%	104%	110%
COC(=O)c1cc(Nc2ccc(O)c3c2C(=O)c2c([N+](=O)[O-])ccc(O)c2C3=O)cc(C(=O)OC)c1	2.02% (active)	17.9%	65.1%	50.4%	80.5%	82.3%	85.9%	54.7%	71.2%	68.9%	44.7%	-84.4% (active)	13.1%	33.3%	36.1%	36.3%	88.7%
CCCCCCCCCc1cc[n+](CC(=O)c2ccc([N+](=O)[O-])cc2)cc1	-14.3% (active)	-25.8% (active)	11.7%	18.9%	19.8%	50%	26.6%	3.13% (active)	66.3%	22.2%	15.2%	-20.8% (active)	–	-41.3% (active)	-34.5% (active)	-76.3% (active)	-31.5% (active)
Cn1c2ccccc2c2ccccc21	87.6%	94.3%	98.3%	107%	105%	102%	102%	107%	101%	90%	106%	103%	106%	106%	107%	110%	101%
O=C(CCC(=O)N(CCO)CCO)N(CCO)CCO	89.8%	101%	103%	105%	105%	99%	98.1%	97.5%	108%	98.5%	93.5%	109%	106%	94.6%	95.7%	110%	99.8%
CNc1ccc(Nc2ccc(S(=O)(=O)O)cc2)c2c1C(=O)c1ccccc1C2=O	99.7%	107%	101%	98.7%	109%	117%	105%	121%	108%	110%	99.5%	95%	112%	97%	109%	112%	108%
CSC1=Nc2c(c(C)c(-c3ccccc3)n2CCCCl)C2=NC(=O)CN12	12.8%	50.5%	88.4%	86.2%	75.5%	87.5%	47.9%	85.2%	58%	72.4%	61.2%	-31.4% (active)	44.4%	36.3%	26.7%	72.3%	26.1%
O=C1C=C(OCC=C(C(F)(F)F)C(F)(F)F)c2ccccc2C1=O	-19.7% (active)	-38.7% (active)	-22.8% (active)	96.3%	-7.2% (active)	59.8%	-12.4% (active)	-19.9% (active)	28.6%	-68.9% (active)	39%	-40.2% (active)	-34.9% (active)	-76.8% (active)	-33.3% (active)	-12.1% (active)	43.3%
CCCCCCCCCCCCCCCCCC1=NCCN1CS(=O)(=O)O	-3.33% (active)	65%	36.1%	76.9%	82.4%	70.4%	-23.8% (active)	50.9%	59.2%	57.4%	93.5%	-19.9% (active)	4.2% (active)	30.3%	44.2%	101%	16.4%
